Most compounds without a hit are left out; they make up all but 3.4% or so of the library.
esBAF inh – Bmi1 luciferase reporter increase in mESCs, primary screen, esBAF inhibitor project, mouse ES cells, Bmi1 luciferase knock-in, single point; 24 h; 100% = twice the neutral-well signal; reporter increase, % at 12.5 µM; 2% of 350,000 active; in the data active = activation above about 40%; inconclusive = no clear call, values can overlap the other calls;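 also: 0% = median of the plate's neutral control wells and 100% = double that signal; a rise in the Bmi1 reporter signal indicates esBAF inhibition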
HSF1 inh – HSF1 inhibitors in luciferase reporter cells, primary screen, cell-based, NIH3T3, luminescence. NIH3T3-HGL HSE-luciferase, MG132-induced, luminescence 8 h; stronger effect = lower value. activity change, negative = inhibition, % at 7.5 µM (by protocol). 0.77% of 300,000 active. AID 2098, 2009;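 active = more than half of replicate wells show activity change below -50%, luminescence cut by over half; inconclusive = some wells, but at most half, below -50%; inactive = no replicate well below -50%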;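 also: luciferase reports HSF-1 transcriptional activity via heat shock element; 0% = median of DMSO wells and -100% = zero luminescence signal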
HSF-1 act – HSF-1 activators, primary screen, NIH3T3-HGL cells, MG132 stress, luminescence, single point; NIH3T3-HGL HSF-1 luciferase reporter, 8 h; 100% = twice DMSO control signal; 1.7% of 300,000 active; activation, % at 9 µM;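 active = mean replicate activation of at least 50% with a set share of replicates each reaching 50%; inconclusive = only one of those two conditions met; inactive = mean below 50% and too few replicates reaching it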;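 also: 0% = median of the neutral control wells and 100% = twice that signal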
Vif inh – HIV Vif self-association inhibitors, primary screen, imaging, HEK293T, single point. HEK293T cells, Vif self-association by quenched fluorescence, 24 h. inhibition, % at 7.49 µM. 0.35% of 340,000 active. AID 602346, 2012; in the data active = inhibition above about 50%, passing the limit was not always enough; inconclusive = no clear call, values can overlap the other calls; inactive = below about 31%
Active calls of the source: *; ? = inconclusive; · = no result given.

SMILES	esBAF inh	HSF1 inh	HSF-1 act	Vif inh
CCC(C)n1c(SC(C)C#N)nc2ccccc2c1=O (stereo unspecified)	-3	-85*	-88	9
Cc1ccc(S(=O)(=O)Nc2ccc3c(c2)C(=O)N([C@H](C)CO)C[C@@H](C)[C@H](CN(C)C(=O)CCCN(C)C)OCCCC[C@@H](C)O3)cc1	-3	·	·	·
N#Cc1c(/N=C/c2ccc(-c3ccc(C(=O)O)c(Cl)c3)o2)sc2c1CCCC2	10	·	·	-4
Cc1ccc(C(=O)NCCc2ccccc2)cc1S(=O)(=O)N1CCOCC1	68*	·	·	-3
C/C=C/c1ccc(OCC(=O)Nc2ccc(OC)c(OC)c2)c(OC)c1	·	-69*	-74	-10
Cc1ccc(Cn2cc(S(=O)(=O)c3ccc(Cl)cc3)c(=O)c3cc(F)ccc32)cc1	·	41	79*	-2
COc1ccccc1NC(=O)N(C)C[C@@H]1OCc2ccccc2-c2ccccc2C(=O)N([C@@H](C)CO)C[C@H]1C	-10	·	·	·
CC(C)C1Oc2ccccc2C(=O)N(CC(=O)c2ccc3c(c2)OCCO3)C1=O (stereo unspecified)	71*	14	30	-19
ClCC1CSC(=NC23CC4CC(CC(C4)C2)C3)O1 (stereo unspecified)	·	30	59*	2
Cc1nn(-c2ccccc2)c(C)c1Cc1ccc(O)cc1	88*	21	35	-3
CO[C@@H]1CN(C)C(=O)c2cc(NS(C)(=O)=O)ccc2OC[C@@H](C)N(C)C[C@@H]1C	-5	·	·	·
C=C(C)C1CC=C(C)/C(=N/NC(=O)c2cccc([N+](=O)[O-])c2)C1 (stereo unspecified)	0	-2	11	-2
N=c1oc2cc(O)ccc2cc1C(=O)Nc1ccc(Cl)cc1	58*	-7	17	-7
O=C(c1cc2ccccc2oc1=O)N1CCOCC1	49*	26	42	-3
CC(=O)Nc1ccc(SCC(=O)c2cc(C)n(Cc3cccs3)c2C)cc1	-53	-69*	-75	·
CN(C)c1cccc(C(=O)OCC(=O)N(Cc2ccccc2)C2CCS(=O)(=O)C2)c1 (stereo unspecified)	46*	1	10	-5
C[C@@H]1CN([C@@H](C)CO)C(=O)Cc2cc(NC(=O)CCN3CCOCC3)ccc2O[C@@H]1CN(C)C(=O)Nc1ccc(C(F)(F)F)cc1	3	·	·	·
CCC(=O)Nc1ccc2c(c1)C(=O)N(C)C[C@@H](OC)[C@@H](C)CN(C(=O)CC)[C@H](C)CO2	-5	·	·	·
COc1ccc(NC(=O)N(C)C[C@H]2Oc3ccc(NC(=O)C4CCCCC4)cc3C(=O)N([C@@H](C)CO)C[C@@H]2C)cc1	-3	·	·	·
Cn1nnnc1SCCNCc1cccc2ccccc12	-2	3	35	·
C[C@@H]1CN([C@H](C)CO)C(=O)Cc2cc(NS(=O)(=O)c3cn(C)cn3)ccc2O[C@@H]1CN(C)Cc1ccc(Cl)c(Cl)c1	6	·	·	·
CC1CCN(S(=O)(=O)c2cccc(C(=O)NCc3cccs3)c2)CC1	-8	-10	0	-3
COc1ccc(CN(C)C[C@H]2Oc3ccc(NC(=O)Nc4ccc5c(c4)OCO5)cc3C(=O)N([C@@H](C)CO)C[C@H]2C)cc1	-2	·	·	·
Cc1cccc(-c2noc(-c3ccc(Cl)cc3[N+](=O)[O-])n2)c1	·	9	38	-11
O=[N+]([O-])c1ccccc1CSc1nnc2ccccn12	63*	16	24	6
SMILES	esBAF inh	HSF1 inh	HSF-1 act	Vif inh
COc1ccc(Cn2nnnc2C(c2ccccc2Cl)N2CCC(C(N)=O)CC2)cc1 (stereo unspecified)	·	-51*	-64	-14
COc1ccc2oc(-c3ccc(C)c(NC(=O)c4ccc(N5CCOCC5)c([N+](=O)[O-])c4)c3)nc2c1	4	45	81*	73*
CCCNC(=O)C[C@H]1CC[C@@H]2[C@@H](COc3ccc(NC(=O)c4cccc(Cl)c4)cc3C(=O)N2C)O1	6	·	·	·
N=C1/C(=C/c2ccc(OCc3ccccc3)cc2)C(=O)N=C2SC(CC(=O)N3CCOCC3)=NN12	42*	17	19	-9
CC1CCCN(C(=O)c2ccccc2OC2CCN(S(C)(=O)=O)CC2)C1 (stereo unspecified)	·	23	64*	1
COc1ccccc1C1=NN(C(=S)Nc2ccccc2)C(c2ccco2)C1 (stereo unspecified)	56*	42	52*	1
COc1ccc(NC(=O)c2cc(-c3ccccc3Cl)on2)cc1	63*	17	42	-11
Cc1ccc2nc(NC(=O)c3ccc(Cl)s3)sc2c1	9	29	47	16
CCCN1CCN(CCCNC(=O)c2ccc3c(Cl)c4c(nc3c2)CCCC4)CC1	3	112	160*	-7
O=C(OCC(=O)c1c[nH]c2ccccc12)c1ccc([N+](=O)[O-])s1	-2	15	19	22
COc1ccccc1OCCNC(=O)c1ccc(C(C)(C)C)cc1	·	-5	-3	0
CO[C@H]1CN(C)C(=O)c2cc(NC(=O)Nc3ccc4c(c3)OCO4)ccc2OC[C@@H](C)NC[C@H]1C	51*	·	·	·
c1ccc(SCc2nc(-c3ccccn3)no2)cc1	26	40	?	-4
CC(NC(=O)c1ccc2c(c1)OCO2)c1ccccc1 (stereo unspecified)	-1	-71*	-79	-2
CCCCNc1ccc2c(c1)C1CC2CCN1C(=O)OCc1ccccc1 (stereo unspecified)	100*	·	·	-1
C[C@H]1CN([C@@H](C)CO)C(=O)c2cc(/C=C/c3ccccc3)cnc2O[C@@H]1CN(C)C(=O)c1ccccc1	-1	·	·	·
C=CS(=O)(=O)c1sc(Cl)c(N2CCOCC2)c1[N+](=O)[O-]	·	45	74*	-10
CCCNC(=O)c1cccc(COCC(F)(F)F)c1	-6	-63*	-69	·
COc1ccc(/C=C(/NC(=O)c2ccc(Br)cc2)C(=O)Nc2cccc(C(=O)O)c2)cc1	·	·	·	9
COc1ccc(C(=O)OCCCOC(=O)c2ccc(OC)cc2OC)c(OC)c1	-10	-10	-16	-9
CCCOC(=O)c1ccc(NC(=O)c2cnccn2)cc1	59*	7	15	-9
Cn1c(SCC(=O)c2ccccc2)nnc1-c1cccs1	68*	22	29	2
O=[N+]([O-])c1cccc(-c2csc(Nc3ccccc3)n2)c1	52*	10	1	-9
Cc1ccc(O)c(CNc2cnc3ccccc3c2)c1	34	20	30	-2
CCOC(=O)c1c(-c2ccccc2)n(C)c2ccc(O)cc12	6	-57*	-55	-15
COc1ccc(C(C#N)N2CCC(c3ccccc3)=N2)cc1OC (stereo unspecified)	·	0	-8	2
O=C(COc1ccccc1Cl)c1ccc[nH]1	·	7	-1	-6

From PubChem BioAssay
